# The list is not random: actives were taken first. Their share in the collection is about 6.6%.
# BoNT F protease: blocks Botulinum neurotoxin F light chain protease; Multiplex microsphere protease cleavage assay, flow cytometry; inhibition, % at 10 µM; hit rate 0.22% among 360,000; in the data active = inhibition above about 35%, passing the limit was not always enough; inconclusive = no clear call, values can overlap the other calls; note: plate controls were buffer without enzyme for full effect and enzyme alone for no effect
# GDH-TPI counter-1: counter-screen for M. tuberculosis FBA inhibitors: GDH-TPI coupled enzymes; inhibition, % at 4.8 µM; AID 588335; hit rate 1.2% among 360,000; GDH-TPI coupled enzyme counterscreen, NADH absorbance; in the data active = inhibition above about 30%;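 note: 0% = DMSO wells and 100% = wells lacking the enzyme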
# Anthrax LF inh2: anthrax lethal factor protease inhibition. multiplex microsphere protease cleavage assay, LF. inhibition, % at 10 µM. P15917. hit rate 0.12% among 360,000. AID 588501; in the data active = inhibition above about 30%; inconclusive = no clear call, values can overlap the other calls; note: plate controls were buffer without enzyme for full effect and enzyme alone for no effect
# Target sequence (P15917 whole entry, looked up): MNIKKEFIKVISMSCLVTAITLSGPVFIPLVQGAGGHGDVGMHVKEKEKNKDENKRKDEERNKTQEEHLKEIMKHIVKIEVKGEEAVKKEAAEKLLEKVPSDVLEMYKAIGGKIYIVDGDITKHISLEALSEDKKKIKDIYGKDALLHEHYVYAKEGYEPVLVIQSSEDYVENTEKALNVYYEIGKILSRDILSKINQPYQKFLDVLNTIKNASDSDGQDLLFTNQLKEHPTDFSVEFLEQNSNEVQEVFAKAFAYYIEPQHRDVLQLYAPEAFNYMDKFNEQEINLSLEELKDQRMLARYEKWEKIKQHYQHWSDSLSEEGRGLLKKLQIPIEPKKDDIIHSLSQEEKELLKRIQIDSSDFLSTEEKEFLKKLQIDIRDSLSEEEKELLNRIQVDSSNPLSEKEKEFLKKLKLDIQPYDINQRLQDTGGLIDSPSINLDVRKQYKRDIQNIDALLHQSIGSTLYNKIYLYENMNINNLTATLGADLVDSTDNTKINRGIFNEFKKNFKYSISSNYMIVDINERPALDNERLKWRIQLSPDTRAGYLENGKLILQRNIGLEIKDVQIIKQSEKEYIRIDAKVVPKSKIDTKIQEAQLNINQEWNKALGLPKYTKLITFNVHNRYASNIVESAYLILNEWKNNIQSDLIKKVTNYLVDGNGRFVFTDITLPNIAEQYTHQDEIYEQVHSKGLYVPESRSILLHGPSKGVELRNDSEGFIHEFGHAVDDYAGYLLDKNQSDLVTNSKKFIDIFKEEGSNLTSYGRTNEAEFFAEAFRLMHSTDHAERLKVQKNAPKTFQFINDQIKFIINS
# Bead autofluor: compound fluorescence in toxin protease inhibitor counterscreen; compound autofluorescence counterscreen, microsphere flow cytometry; active compounds read high; hit rate 3.1% among 360,000; fluorescence intensity (test concentration not listed); in the data active = fluorescence intensity above about 16000; inconclusive = no clear call, values can overlap the other calls
# BoNT-A LC inh2: blocks Botulinum neurotoxin A light chain protease | hit rate 0.17% among 360,000 | multiplex microsphere protease substrate cleavage, flow cytometry | inhibition, % at 10 µM; in the data active = inhibition above about 30%; inconclusive = no clear call, values can overlap the other calls; note: plate controls were buffer without enzyme for full effect and enzyme alone for no effect
# Mtb FBA inh: Mtb fructose-bisphosphate aldolase inhibition; inhibition, % at 1 µM; AID 588726; hit rate 2.3% among 360,000; P9WQA3; purified M. tuberculosis FBA, fluorescence read-out;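 note: 0% = vehicle and 100% = reference inhibitor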
# Mtb FBA inh conf: Mtb FBA inhibition, confirmed | shares compounds with Mtb FBA inh | purified M. tuberculosis FBA, fluorescence read-out | inhibition, % at 1 µM | hit rate 78% among 5,600 | AID 651616;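 note: 0% = vehicle wells and 100% = reference inhibitor wells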
# GDH-TPI counter-2: counter-screen for M. tuberculosis FBA inhibitors: GDH-TPI coupled enzyme inhibition. inhibition, % at 1 µM. hit rate 81% among 5,600. GDH-TPI coupled enzyme counterscreen, fluorescence. shares compounds with Mtb FBA inh; in the data active = inhibition above about 10%
# GDH-TPI dose: GDH-TPI dose response counter-screen for Mtb FBA; hit rate 79% among 170; shares compounds with Mtb FBA inh; GDH-TPI coupled enzyme assay, fluorescence, artifact counterscreen; IC50, µM; AID 652145; call rule not given here
# Starred values were filed as active, the others as inactive; ? = inconclusive; · = no result given; + = active, no number. Cut-off read from the data, not from the text of the source, unless noted: active = inhibition above about 27%; inactive = the rest.
SMILES,BoNT F protease,GDH-TPI counter-1,Anthrax LF inh2,Bead autofluor,BoNT-A LC inh2,Mtb FBA inh,Mtb FBA inh conf,GDH-TPI counter-2,others
CC1SC(c2ccc(Cl)cc2)NC1=O (centres undefined),-3.1,7.1,0.5,2389,-0.1,3.7,·,·,
CCc1ccc(CN2C(=O)c3ccccc3C2C(=O)NC(C)CC)cc1 (centres undefined),0.8,5.5,7.4,2887,-2.3,104.5*,47.7*,44.4*,
Cc1ccc(CN2CCSc3ccc(C(=O)NCC4CCCO4)cc32)cc1 (centres undefined),-2.3,9.6,-3.6,5759,-3.6,58.2*,46.6*,23.4*,
Cc1cc(NC(=O)NCc2ccccc2)c(=O)n(Cc2ccc(F)cc2)c1,·,14.5,·,·,·,27.6*,97.8*,82.6*,
CN(C)c1oc(-c2ccc(OCc3ccccc3)cc2)nc1C#N,-2.7,25.6,-5.5,2356,0.3,109.5*,-5.7,-5.2,
CC(C)c1ccc(NC(=S)N2CCN(C)CC2)cc1,5.4,7.7,-3.3,5251,2.3,32.1*,0.2,-3.9,
Cc1ccc(CN2CCSc3ccc(C(=O)NCc4cccnc4)cc32)cc1,-6.8,-0.8,-0.7,2531,-0.1,69.2*,26.0,23.0*,
Cc1ccc(-n2nc3c(=O)n(CCCC(=O)NC4CCC(C)CC4)nc(C)c3c2C)cc1 (centres undefined),-14.5,-1.5,0.3,4421,-1.7,1.1,·,·,
Cc1cc(C)n2cc(CSc3ncccc3C(=O)O)nc2n1,-3.1,1.2,8.0,3157,0.0,81.6*,199.3*,179.4*,
Cc1ccc(-c2ccc(CCC(=O)O)n2CC2CCCO2)cc1 (centres undefined),-4.3,-1.3,1.0,22736*,?,40.7*,91.7*,60.1*,
CC(C)CNC(=O)c1cc2nc(C3CC3)cc(C(F)(F)F)n2n1,-24.8,12.7,-2.3,3223,1.0,79.0*,62.0*,60.7*,
CSc1nc(N2CCOCC2)c2c(c1C#N)CC(C)(C)OC2,-3.6,11.5,-1.5,2739,-0.2,1.4,·,·,
COc1ccc(Cl)cc1C1=NOC2(CCC2)C(=O)N1Cc1ccc(NC(C)=O)cc1,3.9,5.3,-3.7,5413,0.3,1.8,·,·,
CCN(CC)Cc1c(C(=O)N/N=C/c2cccs2)nnn1-c1nonc1N,1.1,13.4,-5.0,2993,0.2,2.6,·,·,
O=[N+]([O-])c1c(NCCO)cc(N2CCN(Cc3ccc4c(c3)OCO4)CC2)c2nonc12,-4.8,7.4,0.3,2552,0.1,-2.9,·,·,
Cc1cc(OCC(=O)NCCc2ccc(S(N)(=O)=O)cc2)c2c(C)c(C)c(=O)oc2c1,2.5,6.7,1.1,5173,0.9,64.8*,11.5,-0.6,GDH-TPI dose=1.96*
COCCOC(=O)C1=C(C)NC2=C(C(=O)CC(C)(C)C2)C1c1cccnc1 (centres undefined),-0.1,0.9,-2.9,5831,-0.7,38.7*,+,+,
CC(C)(C)c1ccc(/C=N/NC(=S)NCc2ccccc2)cc1,-2.4,12.9,-0.2,1957,0.1,-1.0,·,·,
CN(C)c1ccc(-c2ccnc3c2CC(C)(C(=O)Nc2ccc(Cl)c(C(F)(F)F)c2)O3)cc1 (centres undefined),-2.4,24.8,-6.2,2919,-0.3,84.2*,54.2*,40.5*,
O=C(C[n+]1ccccc1)N/N=C/c1ccc(Cl)c(Cl)c1,?,-3.4,-11.8,4128,-4.7,-0.5,·,·,
C=CCNC(=O)/C(C#N)=C/c1c(N2CCN(c3cccc(Cl)c3)CC2)nc2c(C)cccn2c1=O,17.1,-0.4,-0.7,4344,2.5,62.3*,198.6*,171.7*,
CC1NC(=O)c2cc3ccccc3cc2-n2c1nc1ccccc1c2=O (centres undefined),2.2,10.3,-5.0,3724,0.0,-2.3,·,·,
Cc1ccc2nc(-c3ccc4c(c3)OCCO4)cn2c1,·,13.1,·,·,·,62.4*,195.0*,140.7*,
CCCOCC(O)CC(Cc1ccccc1)C(=O)NN (centres undefined),?,-14.2,-4.2,4061,0.0,-1.2,·,·,
CCCCCc1c(O)c2ccccc2[nH]c1=O,2.9,14.7,0.2,6576,0.3,29.0*,61.8*,51.1*,
SMILES,BoNT F protease,GDH-TPI counter-1,Anthrax LF inh2,Bead autofluor,BoNT-A LC inh2,Mtb FBA inh,Mtb FBA inh conf,GDH-TPI counter-2,others
CCN(CC)c1ccc2c(C)c(CO)c(=O)oc2c1,-3.0,8.0,-0.6,5111,-0.7,49.4*,+,+,
COc1ccc(CCNc2c3ccccc3nc3ccccc23)cc1OC,?,21.4,0.8,?,2.8,54.7*,+,+,
COc1ccc(CCNC(=O)Cn2nnc(C(=O)Nc3cc(C)ccc3C)c2N)cc1OC,4.9,-1.7,0.1,5463,0.9,1.3,·,·,
c1cc(-c2ccc(N3CCOCC3)cc2)n2cnnc2c1,-6.4,18.1,-5.4,3827,-0.3,92.1*,173.7*,151.4*,
Cc1ccc2nc(NC(=O)CSCC(=O)Nc3cc(C)on3)sc2c1,·,4.4,·,·,·,5.7,·,·,
O=C1c2cccc3cccc(c23)C(=O)N1CCO,3.3,33.0*,-2.1,3600,0.1,51.3*,158.2*,162.4*,
Nc1ccc2nc(-c3ccc(Cl)cc3)[nH]c2c1,-41.2,19.4,-14.8,5968,0.3,87.3*,168.1*,126.9*,
Cc1cc(C)cc(NC(=O)CSc2nc(N)c(NC(=O)c3cccs3)c(=O)[nH]2)c1,7.8,0.5,2.0,5786,-0.5,-2.8,·,·,
CC(=O)N1CCC(C(=O)OCc2ccccc2F)(c2ccccc2)CC1,1.5,-10.1,-1.6,5466,1.3,0.1,·,·,
O=C(CS(=O)c1ccc(F)cc1)N1CCOCC1 (centres undefined),-13.9,-0.7,-13.0,3962,-1.4,-4.5,·,·,
Cc1c(NC(=O)Nc2ccccc2)c(=O)n(-c2ccccc2)n1C,10.1,-5.6,-6.9,4277,1.8,0.1,·,·,
COc1cccc(C(=O)N/N=c2\oc3c(OC)cccc3cc2C(=O)NCc2ccccc2)c1,-19.0,0.7,0.9,2519,-0.6,-1.6,·,·,
CCN(CC)c1nc(C(N)=O)cc(-c2ccccc2)n1,-4.7,0.9,-2.1,4887,0.2,2.9,·,·,
O=C(c1cc(=O)c2ccccc2o1)N(Cc1ccccc1)C1CCS(=O)(=O)C1 (centres undefined),0.2,-4.3,3.6,5931,1.8,-5.5,·,·,

# Screens deposited in PubChem by several laboratories.
